Assay in all cases: peptide microarray binding signal (635 nm), min-max normalized on array (fraction of array maximum); higher = stronger binding
Conditions in all cases: peptide region: H3 1-13

The target of assay [1] is T1, HaloTag-ATRX ADD domain (163-292).
T1 chain: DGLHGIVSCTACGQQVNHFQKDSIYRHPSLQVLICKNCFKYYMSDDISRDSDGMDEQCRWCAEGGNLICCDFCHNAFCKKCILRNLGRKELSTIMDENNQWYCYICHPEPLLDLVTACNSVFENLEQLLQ
The method, then: (§1)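 Histone 13-mer peptides were synthesized as cellulose conjugates with a C-terminal 20-atom PEG linker and printed in triplicate on nitrocellulose. The sequence given is the unmodified backbone; PTMs (Kme1/2/3, Kac, Sph/Tph, Rme/Rme2a/Rme2s, Rcit) are listed in the label and the 'peptide modifications' condition. Slides were probed at 4 °C for 1 h with biotin-labelled (HQ)5-HaloTag reader fusions (ATRX-ADD, ING2-PHD) then streptavidin-Alexa647, or with rabbit histone antibodies then anti-rabbit Alexa647. The mean 635 nm signal of the triplicate spots was scaled 0-1 between the lowest and highest values on each array.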

For assay [2], the target named is HaloTag-ING2 PHD (mouse Ing2 200-280). The protocol: as §1
Assay [3] deals with anti-H3K4me3 antibody ab8580. The protocol:
as §1

Assay [4] deals with anti-H3K9me3 antibody ab8898. The protocol:
as §1

Where [5] appears, read: peptide modifications: H3K4me3, binder concentration: 1:2,000 dilution.
The mark [6] stands for this setting: peptide modifications: H3K4me3, binder concentration: 1:10,000 dilution.
[7] abbreviates: peptide modifications: H3K4me2 H3T6ph, binder concentration: 1:2,000 dilution.
The mark [8] stands for this setting: peptide modifications: H3K4me2 H3T6ph, binder concentration: 1:10,000 dilution.
Setting [9] is: peptide modifications: H3K4me1 H3K9me1, binder concentration: 1:2,000 dilution.
Setting [10] is: peptide modifications: H3K4me1 H3K9me1, binder concentration: 1:10,000 dilution.
[11] abbreviates: peptide modifications: H3K4me1 H3T6ph, binder concentration: 1:2,000 dilution.
Where [12] appears, read: peptide modifications: H3K4me1 H3T6ph, binder concentration: 1:10,000 dilution.
The mark [13] stands for this setting: peptide modifications: H3K4me1, binder concentration: 1:2,000 dilution.
The mark [14] stands for this setting: peptide modifications: H3K4me1, binder concentration: 1:10,000 dilution.
[15] abbreviates: peptide modifications: H3K4ac, binder concentration: 1:2,000 dilution.
[16] abbreviates: peptide modifications: H3K4ac, binder concentration: 1:10,000 dilution.
[17] abbreviates: peptide modifications: H3K4ac H3K9me3, binder concentration: 1:2,000 dilution.
[18] abbreviates: peptide modifications: H3K4ac H3K9me3, binder concentration: 1:10,000 dilution.
Where [19] appears, read: peptide modifications: H3K4ac H3K9me2, binder concentration: 1:2,000 dilution.
The mark [20] stands for this setting: peptide modifications: H3K4ac H3K9me2, binder concentration: 1:10,000 dilution.
[21] abbreviates: binder concentration: 1:2,000 dilution.
[22] abbreviates: binder concentration: 1:10,000 dilution.
The mark [23] stands for this setting: peptide modifications: H3K4me2 H3K9me1, binder concentration: 1:2,000 dilution.
[24] abbreviates: peptide modifications: H3K4me2 H3K9me1, binder concentration: 1:10,000 dilution.

± gives the standard deviation.

Take ARTKQTARKSTGG [H3 1-13 A R T Kme3 Q T A R K S T G G]: the “peptide microarray binding signal” value amounted to 0.00868 ± 0.00032 in assay [1] (peptide modifications: H3K4me3, binder concentration: 50 nM); 0.0201 ± 0.0038 in assay [1] (peptide modifications: H3K4me3, binder concentration: 500 nM); 0.383 ± 0.2 in assay [2] (peptide modifications: H3K4me3, binder concentration: 10 nM); 0.232 ± 0.072 in assay [2] (peptide modifications: H3K4me3, binder concentration: 100 nM); 0.596 ± 0.33 in assay [3] (setting [5]); 0.549 ± 0.54 in assay [3] (setting [6]). Besides, the “peptide microarray binding signal” value in assay [4] (setting [5]) was determined as 0.0584 ± 0.025; in assay [4] (setting [6]), 0.0227 ± 0.011.

For the molecule ARTKQTARKSTGG [H3 1-13 A R T Kme2 Q Tph A R K S T G G], the “peptide microarray binding signal” value was found to be 0.00636 ± 7.4e-05 in assay [1] (peptide modifications: H3K4me2 H3T6ph, binder concentration: 50 nM); 0.0142 ± 0.0017 in assay [1] (peptide modifications: H3K4me2 H3T6ph, binder concentration: 500 nM); 0.139 ± 0.025 in assay [2] (peptide modifications: H3K4me2 H3T6ph, binder concentration: 10 nM); 0.385 ± 0.012 in assay [2] (peptide modifications: H3K4me2 H3T6ph, binder concentration: 100 nM); 0.0372 ± 0.011 in assay [3] (setting [7]); 0.0131 ± 0.0018 in assay [3] (setting [8]). For the same molecule, the “peptide microarray binding signal” value in assay [4] (setting [7]) is 0.00426 ± 0.0013; in assay [4] (setting [8]), 0.00271 ± 0.00042.

On to ARTKQTARKSTGG [H3 1-13 A R T Kme Q T A R Kme S T G G], for which the “peptide microarray binding signal” value in assay [1] (peptide modifications: H3K4me1 H3K9me1, binder concentration: 50 nM) is 0.00743 ± 0.00015; in assay [1] (peptide modifications: H3K4me1 H3K9me1, binder concentration: 500 nM), 0.0134 ± 0.00046; in assay [2] (peptide modifications: H3K4me1 H3K9me1, binder concentration: 10 nM), 0.105 ± 0.023; in assay [2] (peptide modifications: H3K4me1 H3K9me1, binder concentration: 100 nM), 0.145 ± 0.024; in assay [3] (setting [9]) it was 0.0452 ± 0.0073; in assay [3] (setting [10]) it was 0.0277 ± 0.0056. Further, the results for the “peptide microarray binding signal” value in assay [4] (setting [9]) and in assay [4] (setting [10]) were 0.00387 ± 0.00011 and 0.00248 ± 0.00012, respectively.

With ARTKQTARKSTGG [H3 1-13 A R T Kme Q Tph A R K S T G G], the “peptide microarray binding signal” value amounted to 0.00661 ± 0.00014 in assay [1] (peptide modifications: H3K4me1 H3T6ph, binder concentration: 50 nM); 0.0257 ± 0.00052 in assay [1] (peptide modifications: H3K4me1 H3T6ph, binder concentration: 500 nM); 0.087 ± 0.04 in assay [2] (peptide modifications: H3K4me1 H3T6ph, binder concentration: 10 nM); 0.211 ± 0.02 in assay [2] (peptide modifications: H3K4me1 H3T6ph, binder concentration: 100 nM); 0.00296 ± 0.00042 in assay [3] (setting [11]); 0.00194 ± 0.00011 in assay [3] (setting [12]). Besides, the “peptide microarray binding signal” value was 0.00414 ± 0.00036 in assay [4] (setting [11]) and 0.00259 ± 0.00028 in assay [4] (setting [12]).

In the case of ARTKQTARKSTGG [H3 1-13 A R T Kme Q T A R K S T G G], the “peptide microarray binding signal” value in assay [1] (peptide modifications: H3K4me1, binder concentration: 50 nM) came out at 0.00755 ± 0.00014; in assay [1] (peptide modifications: H3K4me1, binder concentration: 500 nM), 0.0155 ± 0.00093; in assay [2] (peptide modifications: H3K4me1, binder concentration: 10 nM), 0.0269 ± 0.0015; in assay [2] (peptide modifications: H3K4me1, binder concentration: 100 nM) it was 0.112 ± 0.035; in assay [3] (setting [13]), 0.0156 ± 0.0047; in assay [3] (setting [14]) it was 0.0142 ± 0.0025. Moreover, the results for the “peptide microarray binding signal” value in assay [4] (setting [13]) and in assay [4] (setting [14]) were 0.00231 ± 0.00034 and 0.00173 ± 1.7e-05, respectively.

In the case of ARTKQTARKSTGG [H3 1-13 A R T Kac Q T A R K S T G G], the “peptide microarray binding signal” value was determined as 0.0102 ± 0.00024 in assay [1] (peptide modifications: H3K4ac, binder concentration: 50 nM); 0.0281 ± 0.0023 in assay [1] (peptide modifications: H3K4ac, binder concentration: 500 nM); 0.214 ± 0.045 in assay [2] (peptide modifications: H3K4ac, binder concentration: 10 nM); 0.0856 ± 0.085 in assay [2] (peptide modifications: H3K4ac, binder concentration: 100 nM); 0.00445 ± 0.0025 in assay [3] (setting [15]); 0.00188 ± 0.00011 in assay [3] (setting [16]). Also, the “peptide microarray binding signal” value in assay [4] (setting [15]) worked out at 0.00439 ± 0.00098; in assay [4] (setting [16]), 0.0019 ± 0.00014.

Turning to ARTKQTARKSTGG [H3 1-13 A R T Kac Q T A R Kme3 S T G G], the “peptide microarray binding signal” value was found to be 0.0136 ± 0.004 in assay [1] (peptide modifications: H3K4ac H3K9me3, binder concentration: 50 nM); 0.0491 ± 0.024 in assay [1] (peptide modifications: H3K4ac H3K9me3, binder concentration: 500 nM); 0.0828 ± 0.015 in assay [2] (peptide modifications: H3K4ac H3K9me3, binder concentration: 10 nM); 0.0894 ± 0.0073 in assay [2] (peptide modifications: H3K4ac H3K9me3, binder concentration: 100 nM); 0.0339 ± 0.018 in assay [3] (setting [17]); 0.0225 ± 0.0063 in assay [3] (setting [18]). Also, the entries for the “peptide microarray binding signal” value in assay [4] (setting [17]) and in assay [4] (setting [18]) were 0.0825 ± 0.052 and 0.0423 ± 0.027, respectively.

Regarding ARTKQTARKSTGG [H3 1-13 A R T Kac Q T A R Kme2 S T G G], the “peptide microarray binding signal” value came out at 0.00875 ± 0.0011 in assay [1] (peptide modifications: H3K4ac H3K9me2, binder concentration: 50 nM); 0.0157 ± 0.0031 in assay [1] (peptide modifications: H3K4ac H3K9me2, binder concentration: 500 nM); 0.0771 ± 0.0077 in assay [2] (peptide modifications: H3K4ac H3K9me2, binder concentration: 10 nM); 0.0944 ± 0.0071 in assay [2] (peptide modifications: H3K4ac H3K9me2, binder concentration: 100 nM); 0.00689 ± 0.0014 in assay [3] (setting [19]); 0.00702 ± 0.001 in assay [3] (setting [20]). In addition, the entries for the “peptide microarray binding signal” value in assay [4] (setting [19]) and in assay [4] (setting [20]) were 0.00331 ± 0.0003 and 0.00455 ± 0.00089, respectively.

Turning to ARTKQTARKSTGG [H3 1-13 A R T K Q T A R K S T G G], the “peptide microarray binding signal” value in assay [1] (binder concentration: 50 nM) came to 0.0155 ± 0.00087; in assay [1] (binder concentration: 500 nM), 0.0263 ± 0.0017; in assay [2] (binder concentration: 10 nM), 0.0231 ± 0.0017; in assay [2] (binder concentration: 100 nM), 0.00957 ± 0.0015; in assay [3] (setting [21]), 0.00185 ± 0.00055; in assay [3] (setting [22]), 0.00126 ± 6.5e-05. Moreover, the “peptide microarray binding signal” value in assay [4] (setting [21]) is 0.00196 ± 0.00012; in assay [4] (setting [22]), 0.000807 ± 1.5e-05.

On to ARTKQTARKSTGG [H3 1-13 A R T Kme2 Q T A R Kme S T G G], for which the “peptide microarray binding signal” value amounted to 0.0128 ± 0.00075 in assay [1] (peptide modifications: H3K4me2 H3K9me1, binder concentration: 50 nM); 0.0286 ± 0.0013 in assay [1] (peptide modifications: H3K4me2 H3K9me1, binder concentration: 500 nM); 0.656 ± 0.061 in assay [2] (peptide modifications: H3K4me2 H3K9me1, binder concentration: 10 nM); 0.43 ± 0.13 in assay [2] (peptide modifications: H3K4me2 H3K9me1, binder concentration: 100 nM); 0.365 ± 0.067 in assay [3] (setting [23]); 0.152 ± 0.018 in assay [3] (setting [24]). For the same molecule, the “peptide microarray binding signal” value in assay [4] (setting [23]) is 0.00797 ± 0.0012; in assay [4] (setting [24]), 0.00398 ± 0.00019.

Source of the values: the supplement of paper PMC4022240.
